Compound activity: PubChem BioAssay, National Center for Advancing Translational Sciences (NCATS)
GLS inh – qHTS for Inhibitors of Glutaminase (GLS). Glutaminase kidney isoform, mitochondrial (Homo sapiens), O94925. GLS enzymatic activity, qHTS titration. Potency, µM (doses to about 45.5 µM), inactives show at the highest dose activity change, negative = inhibition, actives largely listed as inhibitors. 0.21% of 410,000 active
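hKGA in 45 mM KH2PO4 (pH 8.2), 0.02% Tween-20 with compound, then 1mM L-Glutamine (stock as added) plus glutamate oxidase/HRP/Amplex red coupling mix. Fluorescence read initially and after 30 min at RT; signal change reflects glutamate formation.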
APE1 inh – qHTS Assay for Inhibitors of the Human Apurinic/apyrimidinic Endonuclease 1 (APE1). AID 2517, 2012. recombinant APE1, TAMRA/BHQ-2 abasic DNA cleavage fluorescence. Potency, µM (doses to about 65.8 µM), inactives show at the highest dose activity change, negative = inhibition, actives largely listed as inhibitors. 0.35% of 350,000 active;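 also: plate controls were vehicle for no effect and reference inhibitor for full effect; nearly all actives have a fitted effect of over 55% in size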
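Incision of a quenched TAMRA/BHQ-2 THF abasic-site duplex (50 nM) by 0.75 nM APE1, after 15 min compound preincubation, measured as fluorescence increase over three 60 s reads. Values normalized to buffer, DMSO and NSC13755 control wells.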
RECQ1 inh-1 – qHTS Assay for Inhibitors of RecQ-Like Dna Helicase 1 (RECQ1) | ATP-dependent DNA helicase Q1 (Homo sapiens), P46063 | RECQ1 DNA unwinding, red fluorescence kinetic read | 0.54% of 240,000 active | Potency, µM (series often up to 57.3 µM), for the others: at the highest dose activity, negative = inhibition, actives largely listed as inhibitors;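 also: plate controls were vehicle for no effect and no enzyme for full effect; nearly all actives have a fitted effect of over 30% in size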
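RECQ1T1 50 nM; forked duplex (20 bp + 30-nt ss tails) 200 nM, ATP 2 mM final; pH 8.0, 2 mM MgCl2, 2.5 ug/ml poly(dI-dC); 15 min compound preincubation; discontinuous kinetic read over 2 h at RT.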
Tb PGK inh – qHTS Assay to Find Inhibitors of Phosphoglycerate Kinase. Phosphoglycerate kinase, glycosomal (Trypanosoma brucei brucei), P07378. PGK/GAPDH coupled, Kinase-Glo luminescence, 60 min. Potency, µM (doses to about 57.5 µM), inactives show top-dose activity change, negative = inhibition, usual class: inhibitors. 0.043% of 380,000 active; also: nearly all actives have a fitted effect of over 60% in size
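Luminescent ATP detection (Kinase-Glo Plus) follows a 60-minute room-temperature incubation, with wells lacking PGK as controls. Buffer: 100 mM TEA (pH 7.6), 5 mM MgCl2, 0.01% Tween-20. Coupling enzyme GAPDH (100 nM final) supplies unstable 1,3-BPG in-well.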
BLM inh-1 – qHTS Assay for Inhibitors of Bloom's syndrome helicase (BLM) | recombinant BLM DNA unwinding, fluorescence dequenching | Potency, µM (doses to about 56.1 µM), without a hit: top-dose activity change, negative = inhibition, usual class: inhibitors | 0.2% of 350,000 active | AID 2528, 2010;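 also: plate controls were vehicle for no effect and no enzyme for full effect; nearly all actives have a fitted effect of over 35% in size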
TDP1 inh – qHTS Assay for Inhibitors of Tyrosyl-DNA Phosphodiesterase (TDP1). Tyrosyl-DNA phosphodiesterase 1 (Homo sapiens), Q9NUW8. 0.28% of 350,000 active. recombinant TDP1, AlphaScreen DNA substrate cleavage. Potency, µM (titrated, usually from 130 µM), without a hit: at the highest dose activity change, negative = inhibition, actives largely listed as inhibitors. AID 485290, 2010; also: nearly all actives have a fitted effect of over 40% in size
Target sequence (Q9NUW8 whole entry, looked up): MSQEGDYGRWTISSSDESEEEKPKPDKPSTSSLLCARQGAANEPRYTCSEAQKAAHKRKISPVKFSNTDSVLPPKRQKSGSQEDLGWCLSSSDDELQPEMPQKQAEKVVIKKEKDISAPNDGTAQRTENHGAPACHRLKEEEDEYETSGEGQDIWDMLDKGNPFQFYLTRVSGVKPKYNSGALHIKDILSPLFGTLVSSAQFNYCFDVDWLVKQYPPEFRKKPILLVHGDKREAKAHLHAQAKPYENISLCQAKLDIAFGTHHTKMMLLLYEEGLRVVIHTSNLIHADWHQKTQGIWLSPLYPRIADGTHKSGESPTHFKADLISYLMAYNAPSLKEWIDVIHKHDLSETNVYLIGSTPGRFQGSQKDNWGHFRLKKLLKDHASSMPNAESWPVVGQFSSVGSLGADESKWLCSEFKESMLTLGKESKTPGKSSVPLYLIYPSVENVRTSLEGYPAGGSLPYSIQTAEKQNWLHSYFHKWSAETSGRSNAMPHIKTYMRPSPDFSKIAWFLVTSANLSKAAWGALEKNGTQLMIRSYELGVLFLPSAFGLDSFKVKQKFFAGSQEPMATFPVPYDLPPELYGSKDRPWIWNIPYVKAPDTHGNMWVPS
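Signal: AlphaScreen proximity between streptavidin donor and anti-FITC acceptor beads on intact substrate. Reaction: Tdp1 1 nM, substrate 15 nM final, 5 min RT after 15 min compound preincubation.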
BLM inh-2 – qHTS Confirmation Assay for Inhibitors of Bloom's syndrome helicase (BLM); shares compounds with BLM inh-1; BLM DNA unwinding, fluorescence quenching, biochemical; Potency, µM, for inactives: max response, negative = inhibition, most hits filed as inhibitors; 40% of 220 active; AID 2585, 2010;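 also: strand separation dequenches TAMRA so unwinding raises red fluorescence; series mostly up to about 69 µM; nearly all actives have a fitted effect of over 45% in size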
RECQ1 inh conf – Confirmation qHTS Assay for Inhibitors of RecQ-Like Dna Helicase 1 (RECQ1); Potency, µM (titrated, usually from 229 µM), for the others: top-dose activity change, negative = inhibition, hits mostly inhibitors; RECQ1 helicase DNA unwinding, fluorescence; 28% of 610 active; shares compounds with RECQ1 inh-1; also: nearly all actives have a fitted effect of over 45% in size
ADP FP counter – Counterscreen for RECQ1 Inhibitors: ADP Fluorescence Polarization Displacement Assay. 27% of 530 active. ADP fluorescence polarization displacement counterscreen. Potency, µM (series often up to 228 µM), for inactives: top-dose activity change, negative = inhibition, actives largely listed as inhibitors. shares compounds with RECQ1 inh-1; also: nearly all actives have a fitted effect of over 45% in size
RECQ1 inh-2 – Confirmation qHTS Assay for Inhibitors of RecQ-Like Dna Helicase 1 (RECQ1) - Round 2 Cherry Picks. shares compounds with RECQ1 inh-1. recombinant RECQ1 DNA unwinding, red fluorescence. Potency, µM (top dose mostly 119 µM), inactives show top-dose activity, negative = inhibition, hits mostly inhibitors. 15% of 1,100 active. AID 504841, 2011; also: nearly all actives have a fitted effect of over 50% in size
Numbers without * were called inactive; i = inactive; ? = inconclusive; . = no result shown; [ ] = dose if it differs, or a comment. Shown are actives, neighbours in structure and some others; about 0.85% of the full set was active somewhere. Calls follow the shape of the dose curve; as a rule, active = well fitted curve in the direction sought with a large enough effect; inconclusive = small, poorly fitted or top-dose-only effect, or another doubt; inactive = no such curve, though single readings can be large; an effect the other way counts as inactive or inconclusive. Unless noted, % is scaled to controls: 0 for no effect and ±100 for the full control effect; potency is read from the fitted curve at half-maximal effect.

SMILES | GLS inh | APE1 inh | RECQ1 inh-1 | Tb PGK inh | BLM inh-1 | TDP1 inh | BLM inh-2 | RECQ1 inh-2 | others
CO/N=C1\C[C@]2(C[C@@H]3C[C@H](C/C=C(/C)C[C@@H](C)/C=C\C=C4\CO[C@@H]5[C@@H](O)C(C)=C[C@@H](C(=O)O3)[C@]45O)O2)O[C@@H](/C(C)=C/C(C)C)[C@H]1C | -1.4% | . | . | . | . | . | . | .
CC(=O)[C@@]1(O)CC[C@H]2[C@@H]3C=C(Cl)C4=CC(=O)CC[C@]4(C)[C@H]3CC[C@@]21C | 6.2% | . | . | . | . | . | . | .
O=C(CSc1ccccc1F)NC(=O)NCc1ccco1 | 18.3% | ? | 25.1µM* | -3.4% | 15.8µM* | -5.1% | ? | 1.3%
Cc1cc2cc(C(c3nnnn3Cc3ccco3)N3CCCCC3)c(=O)[nH]c2cc1C (configuration not stated) | -2.4% | -1.0% | -2.9% | . | -10.5% | -2.3% | . | .
Cc1ccc(OCC(O)CNS(=O)(=O)c2ccccc2C(=O)O)cc1 (configuration not stated) | 17.0% | 5.2% | 8.0% | -3.3% | -11.9% | 5.8% | . | . | RECQ1 inh conf=-1.1%;ADP FP counter=3.5%
O=c1[nH]c(Nc2ccc(F)cc2)cc2ccccc12 | 21.0% | 6.6% | ? | -16.9% | 31.6µM* | 3.4% | ? | -30.4%
CC(C)(C)C1CCC(C(=O)OCC(=O)c2ccc[nH]2)CC1 (configuration not stated) | 0.1% | 10.0% | ? | -2.2% | -11.9% | 2.8% | . | -25.4%
Cc1ccc(-c2nn3c(C)nnc3s2)cc1NC(=O)c1ccc(-c2cccc(Cl)c2)o1 | -23.5% | 9.4% | 12.6µM* | -2.6% | -13.9% | -1.2% | -11.5% | ? | ADP FP counter=29.2%[91.9 µM]
O=C(Nc1ccc(-c2nc3ccc(NC(=O)c4cccs4)cc3[nH]2)cc1)c1cccs1 | -3.8% | ? | ? | -0.7% | -5.5% | -8.8% | . | ?
CCOc1ccc2[nH]c(=O)c(C(c3nnnn3Cc3ccco3)N3CCN(C)CC3)cc2c1 (configuration not stated) | 9.0% | ? | 7.08µM* | -0.4% | 1.12µM* | 2.8% | 3.0% | 4.1% | RECQ1 inh conf=23.8%[114 µM];ADP FP counter=44.7µM*
